Data as given in PubChem BioAssay (NCI).
The panel holds about 83,000 compounds, 20% with a hit somewhere; the sample as a whole holds those more often.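 Step 1: grow cells in 96-well plates. Step 2: add test compound at a single concentration. Step 3: incubate 48 h. Step 4: record percent growth.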 Values without a mark were called inactive. The source made the active and inactive calls.

system: MDA-MB-435 melanoma; assay: NCI-60 one-dose screen, 48 h (100 = growth as untreated, 0 = no growth, -100 = all killed); details: 10 µM unless noted
Experimental: Growth inhibition of the MDA-MB-435 human Melanoma tumor cell line is measured as a screen for anti-cancer activity. Cells are grown in 96 well plates and exposed to the test compound for 48 hours. Compounds are tested at a single concentration, which is 10^-5 M for most compounds. The reported endpoint is percent growth (GI% or GIPRCNT), where numbers from 0 - 100% represent growth inhibition, and numbers from -100% - 0 represent cell death. For example, a value of 40 represents 60% growth inhibition. A value of 0 means no net growth occurred over the course of the experiment. A value of -40 indicates 40% of cells at the beginning of the experiment died by the end of the experiment. A value of -100 means all cells are dead at the end of the experiment.
NCI-60 Human Tumor Cell Lines Screen was performed using the standard one-dose NCI protocol, which is described in more detail at https://dtp.cancer.gov/discovery_development/nci-60/default.htm.
Compounds with GIPRCNT values below 10 were considered active. Activity score was based on GIPRCNT using the following formula: […]
Score is 0 for GIPRCNT values of 100 or above, 50 for GIPRCNT values of 0, and 100 for GIPRCNT values of -100.

| SMILES | growth |
| --- | --- |
| CC(C)(C)n1cc(-c2ccnc(NCCCNS(=O)(=O)c3ccc(Br)cc3)c2)c(-c2cccc(O)c2)n1 | 39% |
| O=c1ccn(-c2ncnc3nc[nH]c23)cc1 | 102% |
| COc1ccc2c(c1)OC1=C(C(=O)OC1)C2c1cc(OC)c2c(c1)OCO2 (stereo not given) | -22.5% (active) |
| C=C1C(=O)O[C@H]2[C@H]1CC/C(Cn1cc(CNC(=O)/C=C/c3c[nH]c4ccccc34)nn1)=C\CC[C@@]1(C)O[C@@H]21 | 83.9% |
| CCCCCCN1CSC(=S)N(CCCCCC)C1 | 97.6% |
| Fc1ccccc1-c1nc(-c2nc3cc(Cl)c(Cl)cc3[nH]2)c2ccccn12 | 73.6% |
| CCOC(=O)c1ccc(NC(=O)N2CC(C)OC(C)C2)cc1 (stereo not given) | 105% |
| Cc1ccc(S(=O)(=O)Nc2c(Br)cc(Br)cc2C(N)=O)cc1 | 108% |
| CN(C)CCN1C(=O)c2ccc3c4c(ccc(c24)C1=O)C(=O)N(CCN=C=S)C3=O | -90.9% (active) |
| CCN(CC)c1ccc(N=O)cc1 | 66.9% |
| Cc1cc(N/N=C/c2nc(-c3ccccc3)oc2C)c2cc(Cl)ccc2n1 | -95.6% (active) |
| COc1cccc(CC(C)=C(c2ccc(OCCN3CCCCC3)cc2)c2ccc(OCCN3CCCCC3)cc2)c1 | -96.6% (active) |
| ClC(Cl)c1nc(-c2cccnc2)n2nc(-c3ccccc3)cc2n1 | 0.991% (active) |
| CCN(CC)CCOc1ccc(/C(=C(/C)c2ccccc2)c2ccc(OC(C)=O)cc2)cc1 | 94.8% |
| O=C(Nc1ccc(NCCN2CCOCC2)nc1)c1ccc([N+](=O)[O-])cc1 | 97.8% |
| O=C([O][Sn]([O]C(=O)c1ccccn1)([c]1ccccc1)[c]1ccccc1)c1ccccn1 | 80.6% |
| COc1ccc2c(c1)[nH]c(=O)c1c3cc(OC)ccc3cn21 | -9.37% (active) |
| NC(=S)N/N=C(/CCN1CCCC1)CC(C1=C(O)C2=CCCCC2OC1=O)c1ccccc1 (stereo not given) | 90.7% |
| CCOC(=O)c1cc(C(=O)c2cc(OC)c(OC)c(OC)c2)n2c1ccc1ccccc12 | -54.6% (active) |
| CCN(CC)c1ccc(CNc2ccnc3ccccc23)cc1 | 48.2% |

| SMILES | growth |
| --- | --- |
| COc1ccc(/C(C#N)=C/c2cc(OC)c(OC)c(OC)c2)cc1 | -48.8% (active) |
| N=C(N)c1ccc(-c2ccc(-c3ccc(-c4cccs4)s3)s2)cc1 | 103% |
| N#Cc1c(-c2ccccc2)cc(-c2ccccc2)n(CC(=O)NO)c1=O | 49.8% |
| COc1cc(-c2nn(-c3cccc(NC(=O)c4ccccc4)c3)cc2-c2ccncc2)ccc1Cl | -57.9% (active) |
| Cc1cc(C2(c3cc(C)c(O)cc3C)OS(=O)(=O)c3ccccc32)c(C)cc1O | 116% |
| CN1C=CN(Cc2ccc(-c3ccccn3)nc2)[CH-]1.CN1C=CN(Cc2ccc(-c3ccccn3)nc2)[CH-]1.[Au+3] | 30.6% |
| CCc1ccc(-c2ccc(=O)n(-c3ccc(S(N)(=O)=O)cc3)n2)cc1 | -17.8% (active) |
| NC(N)=N/N=C/c1ccc(-c2ccc(-c3cc(Cl)cc(Cl)c3)s2)cc1 | 1.1% (active) |
| COc1ccc(C2C=C(c3ccc(OC)c(OC)c3)N=C3SC=C(C)N32)c(Br)c1 (stereo not given) | 110% |
| COc1cc(-c2nn(-c3cccc(NC(=O)c4ccc(N5CCOCC5)c(C(F)(F)F)c4)c3)cc2-c2ccncc2)ccc1Cl | -35.1% (active) |
| CN1CCN(Cc2ccc(NC(=O)c3cncc(C#Cc4cnc(N)c5ccncc45)c3)cc2C(F)(F)F)CC1 | 9.96% (active) |
| COc1cc(/C=C/C(=O)c2cccc(-n3cc(-c4cc(OC)c(OC)c(OC)c4)[nH]c3=O)c2)cc(OC)c1OC | 3.2% (active) |
| CSc1nc2c(c(=O)[nH]1)C(c1ccc(C)cc1)C=C(C(=O)O)N2 (stereo not given) | 102% |
| Cc1ccc(S(=O)(=O)NC(=O)n2cc(-c3ccncc3)c(-c3ccc(Cl)c(O)c3)n2)cc1 | 82.2% |
| CCCCCCCCCCCCCCCCNC(=O)OC(C)C | 68.5% |
| C1=Cc2ccccc2N(c2nnc(-c3ccccc3)o2)c2ccccc21 | 87.9% |
| Nc1nc(Nc2cc(Cl)cc(Cl)c2)nn1S(=O)(=O)c1ccc2ccccc2c1 | 77.5% |
| O=C1c2c(Cl)c(Cl)c(Cl)c(Cl)c2C(=O)C2(Cl)CC=CCC12Cl (stereo not given) | 21.5% |
| NC(=S)N/N=C1\CCCC(C(F)(F)F)C1 (stereo not given) | 105% |
| c1ccc(-c2nnc(-c3ccccn3)s2)nc1 | 105% |
